Sampled rows, rich in hits. Any-hit rate of the full collection: about 7.6%.
Cav32 inh: Cav3.2 calcium influx blockers – cell-based, Fluo-4 calcium fluorescence, FDSS, MLSMR library, primary screen; Voltage-dependent T-type calcium channel subunit alpha-1H (Homo sapiens), O95180; Cav3.2-expressing cells; active compounds read low; B-score at 10 µM; 100,000 tested, 4% active;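 active means single-dose well whose peak fluorescence ratio is a statistical outlier from its plate by either plate-standardised score or position-corrected B-score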
PLAP activator: PLAP enzyme activators, biochemical, luminescence, HTS. Alkaline phosphatase, placental type (Homo sapiens), P05187. purified PLAP enzyme, luminescent substrate read-out; active compounds read high. AID 696, 2007. 96,000 tested, 1.2% active. activation fold at 20 µM; in the data active means activation fold above about 2
Target sequence (P05187 whole entry, looked up): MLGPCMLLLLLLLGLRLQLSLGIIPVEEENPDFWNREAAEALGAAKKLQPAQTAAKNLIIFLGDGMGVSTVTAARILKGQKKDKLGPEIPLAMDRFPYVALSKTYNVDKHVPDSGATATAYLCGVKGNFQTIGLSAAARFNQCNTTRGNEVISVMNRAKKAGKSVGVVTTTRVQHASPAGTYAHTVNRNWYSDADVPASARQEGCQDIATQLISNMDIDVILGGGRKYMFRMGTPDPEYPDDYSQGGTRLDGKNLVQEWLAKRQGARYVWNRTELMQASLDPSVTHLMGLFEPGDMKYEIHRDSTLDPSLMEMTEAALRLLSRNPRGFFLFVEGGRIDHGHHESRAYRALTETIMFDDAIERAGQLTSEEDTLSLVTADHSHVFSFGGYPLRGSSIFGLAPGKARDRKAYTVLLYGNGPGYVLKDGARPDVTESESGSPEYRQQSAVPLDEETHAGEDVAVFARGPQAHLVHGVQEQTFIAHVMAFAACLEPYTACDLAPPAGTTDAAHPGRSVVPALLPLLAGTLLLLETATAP
M1 agonist: M1 muscarinic receptor agonists, primary screen, CHO-M1 cells, Fluo-4 calcium, agonist mode. 64,000 tested, 3% active. Muscarinic acetylcholine receptor M1. Fluo-4 calcium fluorescence; active compounds read high. B-score at 10 µM;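 active means fluorescence rise, raw or as B-score row- and column-corrected plate score, outside the 99.7% band of its plate's samples, either direction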
M1 antagonist: antagonists of rat M1 muscarinic receptor. B-score at 10 µM. 64,000 tested, 3.4% active. CHO-M1 cells, Fluo-4 calcium, ACh EC80 antagonist mode; active compounds read low;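 active means calcium fluorescence response, raw or row-and-column corrected B-score, differing from the plate sample mean either way at a set confidence level, mostly lower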
Of the large screens only hits and unclear results are named; the others gave an inactive call.

O=C(Cn1c(CN2CCCCC2)nc2ccccc2c1=O)NCc1ccco1	none
CCOC(=O)Cc1csc(NC(=O)C(C)(C)CC)n1	none (no result: M1 agonist, M1 antagonist)
O=C(NCCc1ccc(Cl)cc1)C1CCN(S(=O)(=O)c2cccs2)CC1	Cav32 inh -6.7 (no result: M1 agonist, M1 antagonist)
Cc1ccc(CNC(=O)[C@H](C)[C@H]2C[C@]2(C)[C@H](NC(=O)OCc2ccccc2)c2ccccc2)o1	none (no result: PLAP activator, M1 agonist, M1 antagonist)
CC1=NC(C)Cc2ccccc21 (centres undefined)	none (no result: Cav32 inh)
Cn1c(C(=O)NCCN2CCOCC2)cc2c(=O)n(C)c3ccccc3c21	none
CSc1nc(SCCO)c2sc3nc(-c4ccco4)c4c(c3c2n1)CC(C)(C)OC4	none (no result: Cav32 inh, M1 agonist, M1 antagonist)
O=C(NC1CCCC1)C(c1ccsc1)N(Cc1ccco1)C(=O)Cc1cccs1 (centres undefined)	Cav32 inh -6.9
O=C(Cc1ccccc1)NCC1CCCO1 (centres undefined)	none (no result: M1 agonist, M1 antagonist)
Nc1cc(Cl)ccc1N1CCOCC1	none
COc1ccc(Cc2nnc(SCC(=O)Nc3nc(C)cs3)o2)cc1	none
Fc1ccc(CN2CCCCCCC2)cc1F	none
O=C(Cn1[nH]c(=O)c2ccccc2c1=O)OCC(=O)N(Cc1ccccc1)Cc1ccccc1	Cav32 inh -4.4 (no result: M1 agonist, M1 antagonist)
CCOC(=O)C1=C(c2ccccc2)NC(=O)NC1c1ccc(N(C)C)cc1 (centres undefined)	none
Cc1nn(C)cc1/C=N\NC(=O)c1ccc2c(c1)c(C)c(C)n2Cc1ccccc1	Cav32 inh -3.8 (no result: PLAP activator, M1 agonist, M1 antagonist)
O=C(NC1CCCCCC1)C1C2C=CC3(CN(Cc4cccnc4)C(=O)C13)O2 (centres undefined)	none
Cc1ccc(C(=O)CSc2nnc(-c3ccco3)n2Cc2ccccc2)cc1	none
Nc1cc(-c2ccc(Cl)cc2)nn1S(=O)(=O)c1cccc2nsnc12	Cav32 inh -6.4 (no result: M1 agonist, M1 antagonist)
Cc1c(Cl)c(C(=O)Nc2nc3ccccc3n2CCN2CCCCC2)nn1C	PLAP activator 2.5 (no result: Cav32 inh, M1 agonist, M1 antagonist)
COCCn1c(C)nc2oc3ccc(Br)cc3c(=O)c2c1=O	M1 antagonist 1.9
O=C(NCc1ccccc1)c1ccc2nc(-c3ccco3)c(-c3ccco3)nc2c1	none (no result: M1 agonist, M1 antagonist)
COC(=O)C1=C(O)C(C(=O)OC)C(c2ccc(C)cc2)C(C#N)(C#N)C1c1ccc(C)cc1 (centres undefined)	Cav32 inh -5.6 (no result: PLAP activator, M1 agonist, M1 antagonist)
CC(C)Nc1nc(NC(C)C)nc(OCCOC(=O)Nc2ccccc2)n1	none (no result: M1 agonist, M1 antagonist)
Oc1ccccc1-c1nnc(COc2ccc(Cl)cc2Cl)o1	Cav32 inh -5.9
CCC(C)N(NC(C)=O)c1nc(Cl)nc(NC(C)C)n1 (centres undefined)	none (no result: M1 agonist, M1 antagonist)
Nc1cc(-c2cccc(F)c2)nn1S(=O)(=O)c1cccc2nsnc12	Cav32 inh -5.2 (no result: PLAP activator)
Cn1c(SCC(=O)c2ccc3c(c2)OCCO3)nnc1C1CC1	none (no result: PLAP activator, M1 agonist, M1 antagonist)
O=C(Nc1nnc(C(F)(F)F)s1)C1COc2ccccc2O1 (centres undefined)	Cav32 inh -4.2 (no result: M1 agonist, M1 antagonist)
Cc1ccccc1NC(=O)N1CCCC(c2nc(-c3ccc(C(C)C)cc3)no2)C1 (centres undefined)	Cav32 inh -4.2
Cc1cccc(OCCCSc2nc3ccccc3[nH]2)c1	Cav32 inh -8.1 (no result: M1 agonist, M1 antagonist)
CCN(C(=O)CSc1nc(-c2ccccc2)c(-c2ccccc2)[nH]1)C1CCS(=O)(=O)C1 (centres undefined)	none (no result: M1 agonist, M1 antagonist)
Cc1ccc(Cn2nnc(C(=O)Nc3cc(C)ccc3C)c2N)cc1	M1 antagonist 1.8 (no result: PLAP activator)
Cn1cccc1Cc1nnc(SCC(=O)Nc2cccc(Cl)c2)n1-c1ccc(F)cc1	Cav32 inh -10
O=c1c2c(-c3ccco3)csc2nc(SCc2cn3cccnc3n2)n1-c1ccccc1	Cav32 inh -4.4
N#CC1=C(N)C(C#N)(C#N)C(c2cccnc2)C2CCCC=C12 (centres undefined)	M1 agonist 7.9
COc1ccc([N+](=O)[O-])cc1NC1CCCCC1	Cav32 inh -5 (no result: M1 agonist, M1 antagonist)
CC1CCN(CCc2nc3cc(NC(=O)NC4CCCCC4)ccc3n2C)CC1	PLAP activator 2 (no result: M1 agonist, M1 antagonist)
Cc1nn(Cc2ccc(Cl)cc2Cl)c(C)c1NC(=O)NC12CC3CC(CC(C3)C1)C2	Cav32 inh -4.2 (no result: PLAP activator, M1 agonist, M1 antagonist)

Screens (PubChem BioAssay)
